Laboratory results taken from PubChem BioAssay (NCATS).
Inconclusive results are not listed. Calls of active or inactive are those of the source. Calls come from the whole dose curve; as a rule, active = well fitted curve in either direction with a large enough effect (not every such curve was filed as active); inconclusive = small, poorly fitted or top-dose-only effect, or another doubt; inactive = flat fitted curve, though single readings scatter.

These molecules were tested against Mitogen-activated protein kinase 10 (Mus musculus) (UniProt Q61831) (assay: JNK3 AlphaScreen Assay (AID 530;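 note: kinase came from lysate of stimulated human HepG2 cells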)). Details: JNK3 lysate, c-Jun phosphorylation; series mostly up to 57.1 µM.
Source text: NIH Chemical Genomics Center [NCGC]
NIH Molecular Libraries Screening Centers Network [MLSCN]
The c-jun N-terminal kinase (JNK) family are serine/threonine protein kinases that phosphorylate c-jun, a component of the transcription factor […] (AP-1). JNK kinases are members of the mitogen-activated protein kinase family including the extracellular regulated kinases and p38 kinases. Three JNK genes (JNK 1, 2, and 3) have been identified in humans so far. JNK1 and JNK2 have a broad distribution and JNK3 is primarily found in neuronal tissues and cardiac myocytes.
JNK3 has been under consideration as a target for the treatment of neurodegenerative disorders. […] JNK pathway is also involved in pathological process in a mouse model of Parkinson's disease (Xia et al., 2001).
Given these potential tissue distributions and links to neuroprotection, JNK3 inhibitors should provide useful investigational tools to study the role of this kinase in several diseases including, arthritis, stroke, myocardial infarction, ischemic injury and Parkinson's disease.
A homogeneous AlphaScreen is developed to measure the activity of JNK3. AlphaScreen is a two bead-based proximity-dependent chemical energy transfer luminescent assay platform. The phosphorylation of a biotinylated c-jun substrate by JNK3 can be detected with an antibody raised against phosphorylated c-jun. This process brings streptavidin donor beads and Protein-A acceptor beads to within a proximity range of <200 nm, and subsequently lead a chemical luminescent reaction upon exciting donor beads with 680 nm laser excitation light. Inhibition of JNK3 activity by small molecules and subsequent decrease in the antibody binding to biotinylated c-jun could attenuate or abolish this chemical luminescent reaction.
Yang DD, Kuan CY, Whitmarsh AJ, Rincon M, Zheng TS, Davis RJ, Rakic P and Flavell RA (1997) Absence of excitotoxicity-induced apoptosis in the hippocampus of mice lacking the Jnk3 gene. Nature 389:865-870. [PMID: 9349820]
Herdegen T, Claret FX, Kallunki T, Martin-Villalba A, Winter C, Hunter T, and Karin M (1998) Lasting N-terminal phosphorylation of c-Jun and activation of c-Jun N-terminal kinases after neuronal injury. J.Neurosci. 18:5124-5135. [PMID: 9651196]
Xia XG, Harding T, Weller M, Bieneman A, Uney JB and Schulz JB (2001) Gene transfer of the JNK interacting protein-1 protects dopaminergic neurons in the MPTP model of Parkinson's disease. Proc.Natl.Acad.Sci.U.S.A. 98:10433-10438.
NCGC Assay Protocol Summary:
GST-cJun (1-79) (Stratagene, La Jolla CA, #205145) was biotnylated by PerkinElmer (PerkinElmer-BioSignalInc. Montreal, Canada) and was detectable by the streptavidin Donor beads. Anti-(phospho)cJun (Ser73) antibody was from UpState (Charlottesvilles, VA, #06-659). JNK3-containing lysates were generated from HepG2 cells and pre-activated by interleukin1-beta and tumor necrosis factor alpha. All reagents were stored at -20 C before using. Phosphorylated biotinylated-GST-cJun was recognized by Anti-(phospho)cJun (Ser73) antibody and this process brings acceptor and donor beads together. Therefore JNK3 phosphorylation of cJun can be measured by Alpha reading by EnVision (PerkinElmer, Boston, MA).
The composition of kinase buffer was (in mM) 20 tris- HCl (pH 7.6) 10 MgCl2, 1 DTT, and 0.1 Na3VO4 and 0.01% Tween-20. Beads were diluted in detection buffer containing (in mM) 20 tris-HCl (pH 7.7), 20 NaCl and 80 EDTA and 0.3% BSA. The assay was performed at room temperature. All compounds were screened as titrations from 0.6 nM to 46 uM final concentration. The assay was performed in 1536-well format (white solid bottom and untreated) as follows:
Sequence,Parameter,Value,Description
1,Reagent,3 uL,Biotin-GST-cJun, Anti-(phospho)cJun and pre-activated JNK3-containing lysates
2,Compound,23 nL,Final concentration was 0.6nM to 46uM
3,Time,15 minutes,Room Temperature
4,Reagent,1 uL,ATP final concentration 10uM
6,Reagent,0.5 uL,2ng/well bead mixture
[…]

Potency, inactive:
COCCn1c(=O)c(-c2ccc(OC)cc2)nc2cnc(Nc3cccc(OC)c3)nc21
Cn1cccc1C(=O)N1CCC2(CCCN(Cc3ccncc3)C2)CC1
Cc1ccccc1-c1cncnc1N1CCN(C)CC1
COc1cccc(Cn2c(=O)c(-c3cn(C)c4ccccc34)nc3cnc(N4CCOCC4)nc32)c1
O=c1c(-c2cccs2)nc2cncnc2n1Cc1ccc(F)cc1
COC(=O)N1CCC2(CC1)CCN(c1ccncc1)CC2
c1ccc(CNc2ncnc3ccc(-c4ccoc4)cc23)cc1
c1cncc(-c2nc(NCCN3CCOCC3)c3ccccc3n2)c1
COc1ccccc1-c1cncnc1Nc1ccccc1
COc1ccccc1CN1CC2(CCN(S(=O)(=O)c3ccccc3)CC2)C1
COc1ccccc1CNc1nc(-c2ccccc2OC)nc2ccccc12
Cn1c(=O)c(CCc2ccccc2)nc2cnc(Oc3ccccc3)nc21
O=S(=O)(c1ccccc1)N1CCC2(CC1)CN(Cc1ccccc1)C2
COc1ccc(NC(=O)N2CCCC3(CCN(C(=O)c4ccc(OC)cc4)CC3)C2)cc1
Cc1noc(C)c1-c1nccc(Nc2ccc(F)cc2)n1
CN(C)c1ncc2nc(-c3ccc(Cl)cc3)c(=O)n(C)c2n1
COc1ccccc1-c1cncnc1N(C)Cc1ccco1
Cc1nc2cncnc2n(Cc2ccc(F)cc2)c1=O
O=S(=O)(c1ccccc1)N1CCC2(CCCN(c3ccccc3)C2)CC1
N#Cc1cccc(NC(=O)N2CC3(CCN(C(=O)c4cnccn4)CC3)C2)c1
CN(Cc1ccco1)c1ccnc(-c2cccc(NS(C)(=O)=O)c2)n1
CN(C)c1ncc2nc(-c3ccccc3)c(=O)n(CCC#N)c2n1
COc1ccc(C(=O)N2CCC3(CCN(Cc4ccccc4OC)CC3)CC2)cc1
Cc1cccc(CNc2ncncc2-c2ccc(C(=O)N(C)C)cc2)c1
Cn1cccc1C(=O)N1CCC2(CCCN(C(=O)Nc3ccccc3)C2)CC1
O=c1c(-c2ccc(F)c(F)c2)nc2cncnc2n1Cc1ccc(F)cc1
O=C(c1cccc(F)c1)N1CCC2(CCCN(c3ccccc3)C2)CC1
N#CCCn1c(=O)c(-c2cccs2)nc2cnc(N3CCNCC3)nc21
O=C(Oc1ccccc1)N1CCC2(CC1)CN(c1ccccn1)C2
COc1ccc(Oc2ncc3nc(-c4cn(C)c5ccccc45)c(=O)n(C)c3n2)cc1
O=C(c1ccncc1)N1CCC2(CCCN(Cc3ccncc3)C2)CC1
COc1ncc2nc(-c3ccc(Cl)cc3)c(=O)n(Cc3cccs3)c2n1
CNc1nc(-c2ccccc2C)nc2ccccc12
CN(C)C(=O)c1ccc(-c2nccc(-n3ccnc3)n2)cc1
O=S(=O)(c1ccccc1)N1CCC[C@@]2(CCN(Cc3cc(C(F)(F)F)cc(C(F)(F)F)c3)C2)C1
COc1ccc(-n2c(=O)c(CCc3ccccc3)nc3cnc(N4CCN(C)CC4)nc32)cc1
CC(=O)NCCNc1ccnc(-c2ccccc2C)n1
Cn1cccc1C(=O)N1CCC2(CCN(Cc3ccc(C#N)cc3)CC2)CC1
CCNc1ncc2ncc(=O)n(CCc3ccccc3)c2n1
COc1cccc(Nc2ncc3nc(-c4ccc(Cl)cc4)c(=O)n(C[C@H]4CCCO4)c3n2)c1
